For 27 molecules, outcome and AC50 results are on record in PubChem BioAssay (EPA / NIEHS).

SMILES strings stand for the structures. The source made the active and inactive calls. Rule for the calls: active = hit-call score of the fitted dose curve at least 0.9, where 1 is the maximum; inactive = score below 0.9.

Read-out in one assay: Transforming Growth Factor (TGFB1), TGFB1 (gene 7040)
Description: LTEA_HepaRG_TGFB1: Life Technologies and Expression Analysis (LTEA) Assay for Transforming Growth Factor (TGFB1) Transporter using HepaRG (AID 2283533). The note with it: mRNA level, 48 h; actives raise or lower the signal. A digest of the protocol: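 Expression change of TGFB1 in human HepaRG cells is measured after a 48 h chemical exposure, up to 100 uM in 0.5% DMSO vehicle. Curves are fitted in both directions relative to the DMSO baseline.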
On to `CCNc1nc(N)nc(Cl)n1`, for which the molecule was classed as inactive.

With `CCCN(CCC)C(=O)SCC`, the molecule was classed as inactive.

For the molecule `CC1(C)C(C=C(Cl)Cl)C1C(=O)OCc1cccc(Oc2ccccc2)c1` (configuration not stated), the molecule was classed as inactive.

With `Cc1nn(C)c(Oc2ccccc2)c1C=NOCc1ccc(C(=O)OC(C)(C)C)cc1`, the AC50 (usually the concentration giving half of the maximal activity seen) was 63.2 µM (active).

As to `CCOC(=O)COc1cc(-n2ncc(C(F)(F)F)c(C)c2=O)c(F)cc1Cl`, the result was inactive.

In the case of `c1ccc(Nc2ccccc2)cc1`, the molecule was classed as inactive.

In the case of `N#CSCSc1nc2ccccc2s1`, the call was inactive.

With `CCCCC(CC)CN1C(=O)C2C3C=CC(C3)C2C1=O` (configuration not stated), the AC50 was 78.8 µM (active).

Regarding `CC(=O)S[C@@H]1CC2=CC(=O)CC[C@]2(C)[C@H]2CC[C@@]3(C)[C@@H](CC[C@@]34CCC(=O)O4)[C@H]12`, the outcome was inactive.

Turning to `CCCCOC(=O)C(C)Oc1ccc(Oc2ccc(C(F)(F)F)cn2)cc1` (configuration not stated), the outcome was inactive.

In the case of `CC(C)CCCCCCc1ccc(O)cc1`, the result was inactive.

Turning to `CCCOC(=O)NCCCN(C)C`, the outcome was inactive.

In the case of `O=C(O)C1(C(=O)Nc2ccc(Cl)cc2Cl)CC1`, the call was inactive.

Regarding `CCOC(=O)NCCOc1ccc(Oc2ccccc2)cc1`, the molecule was called inactive.

For `O=C(c1ccc(O)cc1O)c1ccc(O)cc1O`, the outcome was inactive.

As to `CCOC(=O)c1ccc(O)cc1`, the result was inactive.

As for `CN(C)C(=O)Nc1ccc(Cl)c(Cl)c1`, the call was inactive.

Take `C#C[C@]1(O)CC[C@H]2[C@@H]3CCC4=CC(=O)CC[C@@H]4[C@H]3CC[C@@]21CC`: the result was inactive.

As to `CC(C)(C)[C@@H](O)[C@@H](Cc1ccc(Cl)cc1)n1cncn1`, the molecule was called inactive.

Turning to `CSC(=O)c1cccc2nnsc12`, the molecule was called inactive.

With `CCC(C)OC(=O)N1CCCCC1CCO` (configuration not stated), the molecule was classed as inactive.

For the molecule `CCCCC(CC)COC(=O)c1ccccc1C(=O)O` (configuration not stated), the result was inactive.

Consider `C[C@]12C[C@H](O)[C@H]3[C@@H](CCC4=CC(=O)CC[C@@]43C)[C@@H]1CC[C@@H]2C(=O)CO`, for which the molecule was called inactive.

In the case of `OB(O)O`, the result was inactive.

As to `Oc1ccc(C(c2ccc(O)cc2)C(Cl)(Cl)Cl)cc1`, the AC50 is 87.1 µM (active).

As for `COC(=O)c1ccccc1C(=O)O`, the outcome was inactive.

Read-out in a further assay: TIMP1, TIMP1 (gene 7076)
Description: LTEA_HepaRG_TIMP1: Life Technologies and Expression Analysis (LTEA) Assay for TIMP1 using HepaRG (AID 2283534).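 For outcome: TaqMan qRT-PCR signal normalized to ACTB GAPDH and POLR2A housekeeping genes.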 The note with it: mRNA level, 48 h; actives raise or lower the signal. A digest of the protocol: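 We dosed human liver HepaRG cultures for 48 hours with up to 100 uM test chemical and measured TIMP1 expression by qRT-PCR. Activity in either direction is fitted relative to the 0.5% DMSO vehicle.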
Consider `CCNc1nc(N)nc(Cl)n1`, for which the result was inactive.

In the case of `CCCN(CCC)C(=O)SCC`, the outcome was inactive.

As for `CC1(C)C(C=C(Cl)Cl)C1C(=O)OCc1cccc(Oc2ccccc2)c1` (configuration not stated), the molecule was called inactive.

For the molecule `Cc1nn(C)c(Oc2ccccc2)c1C=NOCc1ccc(C(=O)OC(C)(C)C)cc1`, the AC50 was 6.47 µM (active).

Regarding `CCOC(=O)COc1cc(-n2ncc(C(F)(F)F)c(C)c2=O)c(F)cc1Cl`, the molecule was classed as inactive.

As to `c1ccc(Nc2ccccc2)cc1`, the result was inactive.

In the case of `N#CSCSc1nc2ccccc2s1`, the result was inactive.

On to `CCCCC(CC)CN1C(=O)C2C3C=CC(C3)C2C1=O` (configuration not stated), for which the molecule was called inactive.

Turning to `CC(=O)S[C@@H]1CC2=CC(=O)CC[C@]2(C)[C@H]2CC[C@@]3(C)[C@@H](CC[C@@]34CCC(=O)O4)[C@H]12`, the result was inactive.

Turning to `CCCCOC(=O)C(C)Oc1ccc(Oc2ccc(C(F)(F)F)cn2)cc1` (configuration not stated), the molecule was classed as inactive.

In the case of `CC(C)CCCCCCc1ccc(O)cc1`, the call was inactive.

As for `CCCOC(=O)NCCCN(C)C`, the outcome was inactive.

Turning to `O=C(O)C1(C(=O)Nc2ccc(Cl)cc2Cl)CC1`, the result was inactive.

For `CCOC(=O)NCCOc1ccc(Oc2ccccc2)cc1`, the result was inactive.

As for `O=C(c1ccc(O)cc1O)c1ccc(O)cc1O`, the result was inactive.

Consider `CCOC(=O)c1ccc(O)cc1`, for which the outcome was inactive.

As for `CN(C)C(=O)Nc1ccc(Cl)c(Cl)c1`, the result was inactive.

Turning to `CC(C)(C)[C@@H](O)[C@@H](Cc1ccc(Cl)cc1)n1cncn1`, the molecule was classed as inactive.

For `CSC(=O)c1cccc2nnsc12`, the outcome was inactive.

On to `CCC(C)OC(=O)N1CCCCC1CCO` (configuration not stated), for which the result was inactive.

For `CCCCC(CC)COC(=O)c1ccccc1C(=O)O` (configuration not stated), the molecule was called inactive.

For `C[C@]12C[C@H](O)[C@H]3[C@@H](CCC4=CC(=O)CC[C@@]43C)[C@@H]1CC[C@@H]2C(=O)CO`, the result was inactive.

Take `OB(O)O`: the molecule was classed as inactive.

Regarding `Oc1ccc(C(c2ccc(O)cc2)C(Cl)(Cl)Cl)cc1`, the AC50 is 79.2 µM (active).

As for `c1ccc2[nH]c(-c3cscn3)nc2c1`, the molecule was classed as inactive.

Consider `COC(=O)c1ccccc1C(=O)O`, for which the call was inactive.
